Experimental data: PubChem BioAssay AID1159580 (chemical genetic matrix, 2015)
Out of some 5,500 compounds screened, about 2,000 (36%) were called active. Inconclusive results (about 18%) are left out. The list shows a part of the results. A number with no mark means an inactive call. Rule as the data show it: active = normalized growth mostly below about 0.91 (no sharp cut-off); inconclusive = no clear call, values can overlap the other calls; inactive = mostly above about 0.92.

Experiment: chemical genetic growth profiling, strain panel (AID 1159580);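 also: tested at 20 µM; growth read once vehicle control cultures reached saturation at 30 °C; 1 = growth at the plate median or of vehicle wells; lower values mean less growth of the strain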
Details: S. cerevisiae deletion strains, growth OD

Compound: CNC(=O)[C@H]1O[C@@H](n2cnc3c(N)ncnc32)C(O)[C@H]1O (some centres undefined)
- normalized growth (locus YAL013W, strain DEP1, active compounds read low): 0.987
- normalized growth (locus YAL040C, strain CLN3, active compounds read low): 0.989
- normalized growth (locus YDR363W, strain ESC2, active compounds read low): 1.07
- normalized growth (locus YER002W, strain NOP16, active compounds read low): 0.973
- normalized growth (locus YGR078C, strain PAC10, active compounds read low): 1
- normalized growth (locus YMR263W, strain SAP30, active compounds read low): 0.985
- normalized growth (locus YNL128W, strain TEP1, active compounds read low): 0.983
- normalized growth (locus YNL175C, strain NOP13, active compounds read low): 0.984
- normalized growth (locus YNL197C, strain WHI3, active compounds read low): 0.997
- normalized growth (locus YNL224C, strain SQS1, active compounds read low): 0.996
- normalized growth (locus YNL322C, strain KRE1, active compounds read low): 1.02
- normalized growth (locus YOR083W, strain WHI5 (second series), active compounds read low): 1.02
- normalized growth (locus YPL241C, strain CIN2, active compounds read low): 0.976

Compound: CSC1=NNC(c2nn(C)cc2Cl)S1 (centres undefined)
- normalized growth (locus YAR019C, strain CDC15, active compounds read low): 0.366 (active)
- normalized growth (locus YBL105C, strain PKC1, active compounds read low): 0.509 (active)
- normalized growth (locus YBR135W, strain CKS1, active compounds read low): 0.582 (active)
- normalized growth (locus YBR136W, strain MEC1, active compounds read low): 0.565 (active)
- normalized growth (locus YBR160W, strain CDC28, active compounds read low): 0.644 (active)
- normalized growth (locus YDL017W, strain CDC7, active compounds read low): 0.586 (active)
- normalized growth (locus YDL028C, strain MPS1, active compounds read low): 0.551 (active)
- normalized growth (locus YDL101C, strain DUN1, active compounds read low): 0.206 (active)
- normalized growth (locus YDL108W, strain KIN28, active compounds read low): 0.653 (active)
- normalized growth (locus YDL132W, strain cdc53, active compounds read low): 0.472 (active)
- normalized growth (locus YDL214C, strain PRR2, active compounds read low): 0.145 (active)
- normalized growth (locus YDR052C, strain DBF4, active compounds read low): 0.874 (active)
- normalized growth (locus YDR054C, strain cdc34, active compounds read low): 0.318 (active)
- normalized growth (locus YDR226W, strain ADK1, active compounds read low): 0.511 (active)
- normalized growth (locus YDR477W, strain SNF1, active compounds read low): 0.134 (active)
- normalized growth (locus YER123W, strain YCK3, active compounds read low): 0.126 (active)
- normalized growth (locus YER133W, strain GLC7, active compounds read low): 0.138 (active)
- normalized growth (locus YFL009W, strain cdc4, active compounds read low): 0.282 (active)
- normalized growth (locus YFL029C, strain CAK1, active compounds read low): 0.374 (active)
- normalized growth (locus YFR003C, strain YPI1, active compounds read low): 0.594 (active)
- normalized growth (locus YFR019W, strain FAB1, active compounds read low): 0.148 (active)
- normalized growth (locus YFR028C, strain CDC14, active compounds read low): 0.444 (active)
- normalized growth (locus YGR040W, strain KSS1, active compounds read low): 0.13 (active)
- normalized growth (locus YGR052W, strain FMP48, active compounds read low): 0.131 (active)
- normalized growth (locus YGR092W, strain DBF2, active compounds read low): 0.117 (active)
- normalized growth (locus YHR030C, strain SLT2, active compounds read low): 0.178 (active)
- normalized growth (locus YHR079C, strain IRE1, active compounds read low): 0.214 (active)
- normalized growth (locus YHR082C, strain KSP1, active compounds read low): 0.236 (active)
- normalized growth (locus YHR205W, strain SCH9, active compounds read low): 0.0971 (active)
- normalized growth (locus YIL147C, strain SLN1, active compounds read low): 0.502 (active)
- normalized growth (locus YJL095W, strain BCK1, active compounds read low): 0.134 (active)
- normalized growth (locus YJL128C, strain PBS2, active compounds read low): 0.31 (active)
- normalized growth (locus YJL157C, strain FAR1, active compounds read low): 0.159 (active)
- normalized growth (locus YJR016C, strain ILV3, active compounds read low): 0.337 (active)
- normalized growth (locus YJR066W, strain TOR1 (second series), active compounds read low): 0.171 (active)
- normalized growth (locus YJR066W, strain TOR1, active compounds read low): 0.17 (active)
- normalized growth (locus YKL048C, strain ELM1, active compounds read low): 0.158 (active)
- normalized growth (locus YKL067W, strain YNK1, active compounds read low): 0.176 (active)
- normalized growth (locus YKL101W, strain HSL1, active compounds read low): 0.142 (active)
- normalized growth (locus YKL193C, strain SDS22, active compounds read low): 0.425 (active)
- normalized growth (locus YKL203C, strain TOR2, active compounds read low): 0.136 (active)
- normalized growth (locus YLR113W, strain HOG1, active compounds read low): 0.157 (active)
- normalized growth (locus YLR133W, strain CKI1, active compounds read low): 0.137 (active)
- normalized growth (locus YLR403W, strain SFP1, active compounds read low): 0.0487 (active)
- normalized growth (locus YML070W, strain DAK1, active compounds read low): 0.147 (active)
- normalized growth (locus YMR001C, strain CDC5, active compounds read low): 0.479 (active)
- normalized growth (locus YMR205C, strain PFK2 (second series), active compounds read low): 0.143 (active)
- normalized growth (locus YMR277W, strain FCP1, active compounds read low): 0.292 (active)
- normalized growth (locus YNL006W, strain LST8, active compounds read low): 0.372 (active)
- normalized growth (locus YNL020C, strain ARK1, active compounds read low): 0.126 (active)
- normalized growth (locus YNL161W, strain CBK1, active compounds read low): 0.393 (active)
- normalized growth (locus YNL183C, strain NPR1, active compounds read low): 0.112 (active)
- normalized growth (locus YNL207W, strain RIO2, active compounds read low): 0.448 (active)
- normalized growth (locus YNL222W, strain SSU72, active compounds read low): 0.455 (active)
- normalized growth (locus YNL307C, strain MCK1 (second series), active compounds read low): 0.122 (active)
- normalized growth (locus YOL078W, strain AVO1, active compounds read low): 0.415 (active)
- normalized growth (locus YOL136C, strain PFK27, active compounds read low): 0.116 (active)
- normalized growth (locus YOR061W, strain CKA2, active compounds read low): 0.118 (active)
- normalized growth (locus YOR119C, strain RIO1, active compounds read low): 0.156 (active)
- normalized growth (locus YOR231W, strain MKK1, active compounds read low): 0.222 (active)
- normalized growth (locus YOR329C, strain SCD5, active compounds read low): 0.487 (active)
- normalized growth (locus YPL031C, strain PHO85, active compounds read low): 0.128 (active)
- normalized growth (locus YPL153C, strain RAD53, active compounds read low): 0.121 (active)
- normalized growth (locus YPL204W, strain HRR25, active compounds read low): 0.16 (active)
- normalized growth (locus YPL209C, strain IPL1, active compounds read low): 0.595 (active)
- normalized growth (locus YPL256C, strain CLN2, active compounds read low): 0.177 (active)
- normalized growth (locus YPR025C, strain CCL1, active compounds read low): 0.511 (active)
- normalized growth (locus YPR106W, strain ISR1, active compounds read low): 0.395 (active)
- normalized growth (locus YPR111W, strain DBF20, active compounds read low): 0.525 (active)
- normalized growth (strain NNK1, active compounds read low): 0.199 (active)
- normalized growth (strain TSCII, active compounds read low): 0.337 (active)
